Source: PubChem BioAssay (National Center for Advancing Translational Sciences (NCATS))
An excerpt weighted towards active compounds, which were near 19% of everything screened.
BCR signal inh = chronic active BCR signaling inhibition; hit rate 0.05% among 340,000; ABC-DLBCL IkBa-CBG/CBR reporter, luminescence ratio, 4 h; AID 493014; Potency, µM (doses to about 46.1 µM), hits mostly inhibitors; active = well fitted inhibition curve with a large enough effect in the signal ratio, with a control signal flat, not every such curve was filed as active; inconclusive = small, poorly fitted or top-dose-only effect, or effect the other way, or a change in a side signal; the % refers to the signal ratio
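Compounds up to 46 uM were incubated four hours with TMD8 cells whose green CBG68 luciferase is fused to IkappaBalpha; red CBR luminescence normalised the signal, and concentration-effect curves were fitted to fusion, red and ratio data.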
DT40 TDP1 CPT = growth inhibition of DT40 Tdp1-/-;hTDP1 cells with camptothecin (screen for TDP1 inhibitors); Potency, µM (highest dose often 46.2 µM), usual class: inhibitors; AID 686979; hit rate 12% among 420,000; chicken DT40 Tdp1-/-;hTDP1 cells + 20 nM CPT, ATP luminescence, 48 h; also: nearly all actives have a fitted effect of over 55% in size
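Chicken DT40 Tdp1-/- cells stably complemented with human TDP1 were seeded at 400 cells/well in medium containing 20 nM camptothecin, exposed to pin-transferred compounds, and grown at 37 °C for at least 48 hr. Viability was read as ATP luminescence.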
DT40 TDP1 no CPT = qHTS for Inhibitors of human tyrosyl-DNA phosphodiesterase 1 (TDP1): qHTS in cells in absence of CPT; AID 686978, 2013; hit rate 15% among 420,000; Potency, µM (top dose mostly 46.2 µM), actives largely listed as inhibitors; DT40 Tdp1-/- hTDP1 cells, no CPT, ATP luminescence, 48 h; also: nearly all actives have a fitted effect of over 55% in size
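Cells were dispensed at 400 per well, compounds added by pin tool, plates incubated ≥48 hr at 37 °C, then CellTiter-Glo added for 30 min at room temperature before luminescence reading. Line: DT40 Tdp1-/- complemented with hTDP1; camptothecin omitted.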
MCF10A rereplic = induces DNA re-replication in MCF 10a normal breast cells; MCF 10A DNA re-replication, Hoechst nuclear intensity, 48 h; hit rate 2.9% among 350,000; Potency, µM (top dose mostly 46.1 µM), most hits filed as activators; also: nearly all actives have a fitted effect of over 50% in size
SW480 rerep = DNA re-replication induction in SW480 cells; SW480 DNA re-replication, Hoechst DNA content imaging, 48 h; Potency, µM (titrated, usually from 46.1 µM), actives largely listed as activators; hit rate 1.8% among 340,000; AID 624297; also: nearly all actives have a fitted effect of over 55% in size
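Readout is total intensity of Hoechst-stained nuclei, excited at 405 nm and collected at 500-530 nm. Compound treatment lasted 48 hr at 37 C in 5% CO2 before staining.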
IL1B secr inh = inhibitors of inflammasome signaling (IL-1 beta secretion); THP-1 LPS/ATP IL-1B secretion, AlphaLISA, 16 h; active compounds read low; activity change, % at 57.5 µM; hit rate 4.7% among 360,000; AID 743279; in the data active = activity change below about -50%; inconclusive = mostly about -30% to -49%
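Secreted IL-1B measured by AlphaLISA bead assay after 16 h compound exposure of THP-1 cells; compounds (final up to 57.5 uM) added 1 h before LPS (250 ng/mL) and ATP (1.25 mM) stimulation; lower signal means less secretion.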
Of the large screens only hits and unclear results are named; the others gave an inactive call. Unless noted, calls follow the shape of the dose curve; as a rule, active = well fitted curve in the direction sought with a large enough effect; inconclusive = small, poorly fitted or top-dose-only effect, or another doubt; inactive = no such curve, though single readings can be large; an effect the other way counts as inactive or inconclusive.

C=CCn1c(=N)n(CC(=O)c2ccc(OC)cc2)c2ccccc21	DT40 TDP1 CPT inconclusive, DT40 TDP1 no CPT inconclusive (no result: IL1B secr inh)
CC(=O)Nc1ccc(NC(=O)CSc2nnc(C)c(=O)[nH]2)cc1	SW480 rerep inconclusive
COCC(C)NC(=O)c1cc2cccc([N+](=O)[O-])c2[nH]1 (centres undefined)	none
COCc1nc(-c2ccc(-c3ccccc3)nc2OC)no1	IL1B secr inh inconclusive
CN(C(=O)c1cccc(NC(=O)Cc2ccc(NC(=O)C3CCN(C(=O)C4CCC4)CC3)cc2)c1)C1CCC1	DT40 TDP1 CPT inconclusive, DT40 TDP1 no CPT inconclusive, MCF10A rereplic inconclusive (no result: BCR signal inh)
CCc1nc2ccc(C(=O)N(CC)CCN(C)C)cn2c1N(CC)C(=O)NCCc1ccccc1	none (no result: BCR signal inh, MCF10A rereplic, SW480 rerep)
N#CCC(=O)Nc1ccc(C(=O)N2CCN(S(=O)(=O)c3ccc4ccccc4c3)CC2)cc1	IL1B secr inh inconclusive
O=C1NC[C@H](Cc2ccccc2)N(C[C@H]2CCCN2C[C@H](Cc2ccccc2)N2C[C@H](Cc3ccc(O)cc3)N(CCc3ccccc3)C(=O)C2=O)C1=O	DT40 TDP1 CPT inconclusive, DT40 TDP1 no CPT inconclusive, MCF10A rereplic inconclusive, SW480 rerep inconclusive, IL1B secr inh -52.4 (no result: BCR signal inh)
Cc1cccc(C)c1NC(=O)C(=O)NCC(c1cccnc1)N1CCc2ccccc21 (centres undefined)	DT40 TDP1 CPT 15µM, DT40 TDP1 no CPT 13µM (no result: BCR signal inh, MCF10A rereplic, SW480 rerep, IL1B secr inh)
Cc1ccc(F)cc1NC(=O)c1sc2ncn(CC(=O)N3CCN(c4ccccn4)CC3)c(=O)c2c1C	DT40 TDP1 no CPT inconclusive
COc1ccc(-c2sc3cc4c(cc3c2C#CC2(N)CCCCC2)OCO4)cc1	BCR signal inh inconclusive, DT40 TDP1 CPT 8.2µM, DT40 TDP1 no CPT 11.6µM, MCF10A rereplic inconclusive, SW480 rerep inconclusive
COc1cccc(CN2CC(C(=O)N(C)CC3CCOCC3)CCC2=O)c1 (centres undefined)	none
O=C(Nc1ccc(NC(=O)N2CCN(c3ccccc3O)CC2)cc1)N1CCN(c2ccccc2O)CC1	DT40 TDP1 CPT inconclusive, DT40 TDP1 no CPT 26µM
COC1=CC(=NCl)C=CC1=NCl	DT40 TDP1 CPT 21µM, DT40 TDP1 no CPT 16µM (no result: BCR signal inh, MCF10A rereplic, SW480 rerep)
COc1ccc(NS(=O)(=O)c2cccc(C(=O)N/N=C/c3c(F)c(F)c(F)c(F)c3F)c2)cc1	DT40 TDP1 CPT 21µM, DT40 TDP1 no CPT 23µM, MCF10A rereplic 18µM, SW480 rerep inconclusive (no result: BCR signal inh)
CCc1ccc(/C=N/NC(=O)c2cc(C3CC3)nc3ccccc23)s1	BCR signal inh inconclusive, DT40 TDP1 CPT 4.61µM, DT40 TDP1 no CPT 2.31µM, MCF10A rereplic 7.31µM, SW480 rerep 18.4µM
COc1ccc(OC)c(CCNC(=O)c2cc3c(s2)-c2c(C)cccc2OC3)c1	DT40 TDP1 CPT 11.6µM, DT40 TDP1 no CPT 7.31µM (no result: BCR signal inh, MCF10A rereplic, SW480 rerep, IL1B secr inh)
CC1=C(C(=O)Nc2ccccc2C)C(c2ccc(C)o2)n2c(s/c(=C/c3ccccc3)c2=O)=N1 (centres undefined)	DT40 TDP1 CPT inconclusive, DT40 TDP1 no CPT inconclusive
CCCCC/C=C\C/C=C\C/C=C\C/C=C\CCCC(=O)O[C@@H](CO)COC(=O)CCCCCCCCCCCCCCCCC	none (no result: BCR signal inh, MCF10A rereplic, SW480 rerep, IL1B secr inh)
C=CC[C@@H](CC(=O)OC(C)(C)C)C(=O)OC[C@H]1CCCN1C(=O)[C@@H](CC=C)CC(=O)N(CCO)Cc1ccccc1	DT40 TDP1 CPT inconclusive, DT40 TDP1 no CPT inconclusive, MCF10A rereplic inconclusive, IL1B secr inh -62
CCn1c(-c2ccccc2F)nc2cc(C(=O)N3CCCC(CO)C3)cc(NC(C)=O)c21 (centres undefined)	none (no result: BCR signal inh, MCF10A rereplic, SW480 rerep, IL1B secr inh)
O=C(CCCn1cncn1)N1CCCC(N2CCN(c3ccc(F)cc3)CC2)C1 (centres undefined)	none
Cn1c(=O)c2c(nc(NCc3ccc4c(c3)OCO4)n2Cc2ccc(F)cc2)n(C)c1=O	BCR signal inh inconclusive, DT40 TDP1 CPT 9.2µM, DT40 TDP1 no CPT 6.51µM, MCF10A rereplic inconclusive, SW480 rerep inconclusive
